These results are taken from PubChem BioAssay (NCI).

Test [1] is described as follows: NCI Yeast Anticancer Drug Screen. Data for the rad50 strain (AID 155).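 Also: 0% = growth of vehicle-only cultures of the same strain.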 To be noted: S. cerevisiae rad50 strain growth inhibition; at 50.0 µM; active compounds read high. The gist of the method: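 Vehicle-treated cultures provide the reference for the growth inhibition reported for compound-exposed, repair-deficient yeast.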
Test [2] is described as follows: NCI Yeast Anticancer Drug Screen. Data for the mec2-1 strain (AID 157). Particulars: S. cerevisiae mec2-1 strain, at 50.0 µM, active compounds read high. The gist of the method: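 Cells of the genetically defined mec2-1 yeast strain are incubated with test compound. Inhibition of growth is calculated against vehicle-treated controls.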
A short description of test [3]: NCI Yeast Anticancer Drug Screen. Data for the sgs1 mgt1 strain (AID 161).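 Also: 0% = growth of cultures given vehicle only.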 Particulars: S. cerevisiae sgs1 mgt1 strain, at 50.0 µM, active compounds read high. The gist of the method:
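Inhibition of yeast growth, normalised to vehicle-treated controls, is reported for a strain bearing genetic alterations in DNA damage repair.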

A short description of test [4]: NCI Yeast Anticancer Drug Screen. Data for the cln2 rad14 strain (AID 165).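 Also: 0% = growth equal to vehicle treated cultures.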 To be noted: S. cerevisiae cln2 rad14 strain, at 50.0 µM, active compounds read high. The gist of the method: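 The screen exposed genetically defined yeast (cln2 rad14) to test compounds and scored growth inhibition relative to vehicle-treated controls.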
A short description of test [5]: NCI Yeast Anticancer Drug Screen. Data for the bub3 strain (AID 167). Particulars: S. cerevisiae bub3 mutant strain, at 50.0 µM, active compounds read high. The gist of the method: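 Mutant yeast screening strain plus compound; vehicle-treated cultures serve as the 0% inhibition reference.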
Test [6] can be described thus: NCI Yeast Anticancer Drug Screen. Data for the mlh1 rad18 strain (AID 175). Particulars: S. cerevisiae mlh1 rad18 strain growth inhibition; at 50.0 µM; active compounds read high. The essentials: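 Compound-treated yeast growth, normalised to vehicle controls. Strain bears defined DNA repair mutations.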

About 79,000 compounds went through this panel and 15% of them were active in at least one assay; those are over-represented in the sample as a whole. Unmarked numbers belong to inactive results. Activity calls are given as the source filed them. Rule as the data show it: active = growth inhibition above about 70%; inactive = the rest.

`c1cc2c(cc1NC1=NCCO1)OCO2`: the growth inhibition is -23.2% in test [1]; -18.8% in test [2]; -3.65% in test [3]; 0.7% in test [4]; -13.8% in test [5]; -25.2% in test [6].

For the molecule `Cl.[O-]c1cccc2cccnc12.[O-]c1cccc2cccnc12.[O-]c1cccc2cccnc12.[O-]c1cccc2cccnc12.[Ti+4]`, the growth inhibition in test [1] is 89.8% (active); in test [2], 92.8% (active); in test [3], 92.8% (active); in test [4], 91.3% (active); in test [5] it was 92% (active); in test [6], 84.6% (active).

For `N/C(=N\NS(=O)(=O)c1ccccc1)N[N+](=O)[O-]`, the growth inhibition in test [1] is -3.1%; in test [2] it was 21.7%; in test [3], 7.05%; in test [4], -8.55%; in test [5], 24.2%; in test [6], 7.25%.

Take `O=[N+]([O-])c1ccccc1CBr`: the growth inhibition in test [1] is 52.8%; in test [2], 34.5%; in test [3] it was 57%; in test [4] it was 34.9%; in test [5], 33.5%; in test [6], 42%.

Regarding `CCC[CH2][Sn]([CH2]CCC)[CH2]CCC.CCC[CH2][Sn]([CH2]CCC)[CH2]CCC`, the growth inhibition was 99.4% (active) in test [1]; 99.7% (active) in test [2]; 99.7% (active) in test [3]; 99.5% (active) in test [4]; 99.7% (active) in test [5]; 99.2% (active) in test [6].

With `CN1[C@@H](CC(=O)c2ccccc2)CCC[C@H]1CC(=O)c1ccccc1`, the growth inhibition in test [1] is 21.2%; in test [2] it was 5.4%; in test [3] it was 42.5%; in test [4] it was 37.3%; in test [5], 28.2%; in test [6] it was 1.25%.

For the molecule `NC(=O)Oc1ccccc1`, the growth inhibition was -4.5% in test [1]; -26.4% in test [2]; 5.4% in test [3]; 12.1% in test [4]; -10% in test [5]; -3.6% in test [6].

Take `CC(C)=CCC12Cc3ccc(O)cc3C(C(C)CN1)C2C` (stereo not given): the growth inhibition in test [1] is -1.5%; in test [2] it was 9.8%; in test [3], 27.8%; in test [4], 11.8%; in test [5], 10.7%; in test [6] it was 25.7%.

As for `O=[N+]([O-])c1cc2n[nH]nc2c2nonc12`, the growth inhibition in test [1] was 1.45%; in test [2] it was 11.3%; in test [3], 11.4%; in test [4] it was -2.05%; in test [5] it was 27.1%; in test [6], 5.7%.

Consider `CN1C2CCC1CC1(C2)SCCS1`, for which the growth inhibition in test [1] was 2.5%; in test [2], 3.85%; in test [3], 3.1%; in test [4], 6.2%; in test [5], 6.85%; in test [6], 4.45%.

On to `COc1ccc(N=NC(=O)NC(CC(C)C)C(=O)NC(C)C(=O)O)cc1` (stereo not given), for which the growth inhibition was -11.8% in test [1]; -26.4% in test [2]; -8.5% in test [3]; -19.6% in test [4]; -31.4% in test [5]; 5.15% in test [6].

With `C=[CH][Pb]([CH]=C)([CH]=C)[O]C(C)=O`, the growth inhibition in test [1] is 97.2% (active); in test [2], 98% (active); in test [3], 97.9% (active); in test [4], 98.8% (active); in test [5], 98.2% (active); in test [6], 99% (active).

As for `NCc1c[nH]c2ccccc12`, the growth inhibition in test [1] is -25.1%; in test [2], 4.8%; in test [3] it was -22.7%; in test [4], -12.8%; in test [5] it was -16.5%; in test [6], -9.7%.

In the case of `O=C1NN2CCCN=C2c2cnccc21`, the growth inhibition was -12.3% in test [1]; 4.5% in test [2]; 11.4% in test [3]; -34.6% in test [4]; 27.6% in test [5]; -7.4% in test [6].

For `CN(C)NP(=O)(NN(C)C)c1ccccc1`, the growth inhibition is -49.9% in test [1]; -18.1% in test [2]; -22.4% in test [3]; -67.8% in test [4]; -1.6% in test [5]; -14.4% in test [6].

`Cc1cccc(CCF)c1`: the growth inhibition was -8.4% in test [1]; 8.5% in test [2]; 1.25% in test [3]; -3.8% in test [4]; -0.15% in test [5]; -4.75% in test [6].

Consider `O=[N+]([O-])c1ccc(P(=O)(O)O)cc1`, for which the growth inhibition was -7.5% in test [1]; -27.7% in test [2]; 0.3% in test [3]; -22.4% in test [4]; 2.85% in test [5]; 10.4% in test [6].

Consider `CC1(C)N=C(N)N=C(N)N1c1ccc(CCCCCCc2ccc(S(=O)(=O)F)cc2)cc1`, for which the growth inhibition in test [1] was 99.5% (active); in test [2] it was 99% (active); in test [3] it was 99.5% (active); in test [4], 99% (active); in test [5], 99% (active); in test [6] it was 99.4% (active).

On to `BrCC[N+]12CC[N+](CCBr)(CC1)C2` (tested in a mixture with another compound), for which the growth inhibition in test [1] is 63.1%; in test [2], 49.5%; in test [3], 81.6% (active); in test [4], 61.5%; in test [5], 78.1% (active); in test [6], 42.4%.

Regarding `c1ccc(CCN2CCCCC2)cc1`, the growth inhibition is 23.2% in test [1]; -4.6% in test [2]; 10.4% in test [3]; -2.45% in test [4]; -14.5% in test [5]; 33.9% in test [6].
